Drawing on PubChem BioAssay AID488890 (Southern Research Specialized Biocontainment Screening …, 2010), this text covers inhibition for 32 compounds.

Among all 320,000 compounds or so, about 1,300 (0.41%) were called active. Roughly 3% stayed inconclusive and do not appear here. The rule behind the calls is not given here. Not all results are given here. Results with a measured potency or affinity are listed apart.

This assay can be described thus: growth inhibition of non-replicating M. tuberculosis (AID 488890).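 Note: plate controls were DMSO cells for no effect and high antibiotic wells for full effect.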 To be noted: Mycobacterium tuberculosis non-replicating, at 25 µM, stronger effect = higher value.
In the case of `CCCCc1ccc(-c2nc(-c3ccncc3)no2)cc1`, the inhibition was 22.1%.

With `CC1=C(C(=O)Nc2ccccc2)S(=O)(=O)CCO1`, the inhibition came out at 68.2%. Take `Cc1ccc(NC(=O)c2ccccc2)cc1`: the inhibition stood at 25.8%. As to `CCOc1cc(C(=O)Nc2cc(=O)n(C)c(=O)n2C)cc(OCC)c1OCC`, the inhibition is 1.17%. With `Cc1cc(Cl)ccc1C(=O)C1CCCN(C(=O)c2cc(C(C)C)no2)C1` (configuration not stated), the inhibition was found to be 45.6%.

As to `CCc1ccccc1NC(=O)N1CCc2ccccc2C1`, the inhibition was -17.5%. In the case of `CCCCNC(=O)N1CCc2[nH]c3ccccc3c2C1`, the inhibition amounted to 5.76%. `CCOC(=O)C1=NN(C(=O)c2ccccc2)C(O)(c2ccc(C)cc2)C1` (configuration not stated): the inhibition was 73.7%. Turning to `COC(=O)C1=NN(C(=O)c2cccc(Br)c2)C(O)(c2ccc(Cl)cc2)C1` (configuration not stated), the inhibition was found to be 75.6%. In the case of `COC(=O)C1=NN(C(=O)c2ccc(Cl)cc2)C(O)(c2ccccc2)C1` (configuration not stated), the inhibition amounted to 79.6%.

Take `CCOC(=O)N1N=C(C)CC1(O)c1ccccc1` (configuration not stated): the inhibition is -14.8%.

As for `Cc1cn(C(=O)c2cccc(Br)c2)c(C)n1`, the inhibition is -0.97%.

Consider `COC(=O)C1=NN(C(=O)c2ccccc2)C(O)(c2ccc([N+](=O)[O-])cc2)C1` (configuration not stated), for which the inhibition was determined as 21.5%.

As for `OCCC1CN(Cc2nc3ccccc3s2)CCN1C1CCCC1` (configuration not stated), the inhibition is -3.44%. For `O=C(CSc1nnc2ccccn12)N1CCc2ccccc2C1`, the inhibition is -9.62%. For the compound `Cc1ccccc1CN1C(=O)/C(=C\c2ccc(C(=O)NCCN3CCOCC3)cc2)Sc2ccccc21`, the inhibition was 34.3%. Regarding `O=C(COC(=O)c1cccnc1Cl)Nc1cc(S(=O)(=O)N2CCOCC2)ccc1Cl`, the inhibition is -5.03%.

As to `O=C(CC1CCCCC1)NCC1CCCO1` (configuration not stated), the inhibition was 69.3%. With `Cc1ccc(N(Cc2cc3ccc(C)cc3[nH]c2=O)S(=O)(=O)c2ccccc2)c(C)c1`, the inhibition was 3.45%. As for `CCCCOC(=O)C1CCC[C@@H](C)N1` (some centres not stated), the inhibition was -6.13%.

Regarding `CCCCOC(=O)C1CCCC(C)N1` (configuration not stated), the inhibition came out at 0.64%. As for `Cc1ccc(NC(=O)COC(=O)CN2C(=O)C3CCCCC3C2=O)cc1S(=O)(=O)N1CCOCC1` (configuration not stated), the figure is 6.8%; as for `O=C(N/N=C/c1cc([N+](=O)[O-])ccc1O)NC12CC3CC(CC(C3)C1)C2`, 54.2%. On to `CCNC(=O)C(=O)N/N=C/c1cc([N+](=O)[O-])ccc1O`, for which the inhibition worked out at 27.1%. Take `O=C1NCCCC1C(=O)N/N=C/c1cc([N+](=O)[O-])ccc1O` (configuration not stated): the inhibition came out at 15.8%.

For `O=C(N/N=C/c1cc([N+](=O)[O-])ccc1O)C1C2CCCCC21` (configuration not stated), the inhibition was found to be 77.2%.

For the compound `CC1(C)Cc2nc3sc(C(N)=O)c(N)c3cc2CO1`, the inhibition is -3.96%. In the case of `O=C(CCC1CCCC1)NCCCNC(=O)CCC1CCCC1`, the inhibition is 72.8%.

Consider `Cc1nc([N+](=O)[O-])c(Sc2nc3ccccc3n2C)n1Cc1ccccc1`, for which the inhibition came out at 70.5%. Then `C=C(C)C(=O)Nc1cccc(C2=NOC3(C2)C[C@H](C(N)=O)N(C(=O)CC#N)C3)c1` (some centres not stated), with -3.19%; and `CCCCCCCCn1cc(C(C)=O)c(=O)[nH]c1=O`, with 79.8%. Then `CCCCCCCCCn1cc(C(C)=O)c(=O)[nH]c1=O`, with 71.1%.
